Experiment [1] relates to Wnt5a (protein binding on small-molecule microarray). The experiment in a line: small molecules binding Wnt5a protein – biophysical, small-molecule microarray, 635/667 nm fluorescence, primary screen (AID 1142).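 Further: fluorescence read at 667 nm with signal to noise per printed feature.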 Particulars: 635 nm fluorescence, higher = more signal.
A short description of experiment [2]: ATP-based viability of Huh7 replicon cells – cell-based, CellTiter-Glo luminescence, basal, 48 h, cytotoxicity control for HCV replication inhibitor project, primary screen (AID 1143).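 Further: Huh7 hepatoma cells carrying a hepatitis C replication reporter with no stimulus; test concentration not given here.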 Particulars: higher = more signal, called active from +8 up or from −8 down.
A short description of experiment [3]: Pseudomonas biofilm growth suppression – PAO1 strain, BacTiter-Glo luminescence, LB-PBS, primary screen (AID 1144). Particulars: P. aeruginosa PAO1 biofilm, 12 h, higher = more signal.
A short description of experiment [4]: basal CRE-LacZ reporter activity in PC12 – cell-based, unstimulated, primary screen (AID 1145). Particulars: no forskolin, luminescence, 4.5 h, higher = more signal, called active from +8 up or from −8 down.
Experiment [5] can be described thus: forskolin-driven CRE-LacZ activity in PC12 – cell-based, CRE-LacZ reporter, forskolin-stimulated, primary screen (AID 1146).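 Further: PC12 cells with 6xCRE LacZ reporter stimulated by forskolin 10 µM; beta-galactosidase reporter signal reflecting CREB driven transcription.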 Particulars: luminescence, 4.5 h, higher = more signal, called active from +8 up or from −8 down.
Experiment [6] addresses Streptavidin (Streptomyces avidinii) (UniProt P22629). The experiment in a line: compounds binding control protein streptavidin – biophysical, small-molecule microarray, 635/667 nm fluorescence, artefact control for SMM compound annotation, primary screen (AID 1147).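 Further: signal reflects streptavidin binding to arrayed compounds as a control protein.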 Particulars: higher = more signal.
The nature of experiment [7]: probe aInhba binding on compound microarray – biochemical, small-molecule microarray, 635/667 nm fluorescence, primary screen (AID 1148).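 Further: score merges 667nm spot fluorescence with signal-to-noise for antibody binding to printed compounds.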 Particulars: higher = more signal.
For experiment [8], the target named is Torsin-1A (Homo sapiens) (UniProt O14656). The experiment in a line: TOR1A wild-type binding on microarray – cell lysate, small-molecule microarray, lysate, 635/667 nm, primary screen (AID 1149). Particulars: COS7 hTOR1A-WT lysate, 635 nm fluorescence, higher = more signal.
Torsin-1A (Homo sapiens), sequence (O14656 whole entry, looked up): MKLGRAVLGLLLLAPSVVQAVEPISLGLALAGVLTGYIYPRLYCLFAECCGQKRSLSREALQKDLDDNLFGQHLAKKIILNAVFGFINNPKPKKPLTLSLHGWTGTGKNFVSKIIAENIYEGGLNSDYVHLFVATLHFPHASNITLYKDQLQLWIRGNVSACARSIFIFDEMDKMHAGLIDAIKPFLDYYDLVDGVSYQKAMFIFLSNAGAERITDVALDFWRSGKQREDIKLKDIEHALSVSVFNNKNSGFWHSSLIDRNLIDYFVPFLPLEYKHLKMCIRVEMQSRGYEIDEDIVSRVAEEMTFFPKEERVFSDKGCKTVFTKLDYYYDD
The target is the same in experiment [9]. The experiment in a line: torsin A mutant lysate binding on microarrays – cell lysate, small-molecule microarray, COS7 lysate, 635/667 nm fluorescence, primary screen (AID 1150).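 Further: score pools 667 nm emission and signal to noise measuring lysate protein binding.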 Particulars: COS7 hTOR1A mutant lysate, 635 nm fluorescence, higher = more signal.
Experiment [10] has as its system Sonic hedgehog protein (Shh). The experiment in a line: Sonic hedgehog microarray binding compounds – biochemical, small-molecule microarray, 635/667 nm fluorescence, primary screen (AID 1151).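 Further: Shh protein binding to compounds spotted on small-molecule microarray slides; score combines spot fluorescence intensity with signal-to-noise across triplicate slides.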 Particulars: 635 nm fluorescence, higher = more signal.
The nature of experiment [11]: optical density shifts of acrAB sulA E. coli – strain DRC41, OD650, 48 h, E. coli filamentation inducer project, primary screen (AID 1152).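 Further: E. coli MC1000 strain DRC41 lacking acrAB efflux pump and sulA.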 Particulars: higher = more signal, called active from +8 up or from −8 down.
Experiment [12] can be described thus: probe aLefty1 binding on compound microarray – biochemical, small-molecule microarray, 635/667 nm fluorescence, primary screen (AID 1153).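 Further: score merges spot fluorescence with signal-to-noise ratio from the scanned slide images.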 Particulars: higher = more signal.
The nature of experiment [13]: plasmodial surface anion channel blockers, osmotic lysis – cell-based, P. falciparum Indochina, OD700, 1 h, primary screen (AID 1154). Particulars: P. falciparum Indochina infected RBC osmotic lysis, higher = more signal, called active from +8 up or from −8 down.
Experiment [14] can be described thus: plasmodial surface anion channel blockers, osmotic lysis – cell-based, P. falciparum Indochina, OD700, 2 h, primary screen (AID 1155).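 Further: lysis reports solute entry through the parasite surface anion channel PSAC.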 Particulars: P. falciparum Indochina infected erythrocytes, higher = more signal, called active from +8 up or from −8 down.
Experiment [15] in a line: changes in parasitized red cell lysis, either direction – P. falciparum Indochina, OD700, 3 h, PSAC antagonist project, primary screen (AID 1156). Particulars: P. falciparum-infected erythrocytes, osmotic lysis, higher = more signal, called active from +8 up or from −8 down.
Experiment [16] is described as follows: plasmodial surface anion channel blockers, osmotic lysis – cell-based, P. falciparum Indochina, OD700, 18 h, primary screen (AID 1157). Particulars: P. falciparum Indochina infected erythrocytes, osmotic lysis OD700, 18 h; higher = more signal, called active from +8 up or from −8 down.
Experiment [17] is described as follows: S6 kinase pathway phospho-S6 level changes – cell-based, A549, cytoblot, luminescence, serum-stimulated, primary screen (AID 1158).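 Further: serum-stimulated A549 lung adenocarcinoma cells; signal is phosphorylated S6 detected by cytoblot immunostaining with HRP secondary.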 Particulars: 5 h, higher = more signal.
Experiment [18] concerns the target NADPH oxidase 2 (Homo sapiens) (UniProt P04839). The experiment in a line: compounds shifting NOX2 Amplex Red fluorescence – cell-based, HEK293-NOX2, PMA-stimulated, NOX inhibitor project, primary screen (AID 1159). Further: test concentration not given here. Particulars: 45 min, higher = more signal, called active from +8 up or from −8 down.
The target of experiment [19] is NADPH oxidase 4 (Homo sapiens) (UniProt Q9NPH5). The experiment in a line: compounds shifting NOX4 Amplex Red fluorescence – cell-based, HEK293-NOX4, tetracycline-induced, NOX inhibitor project, primary screen (AID 1160). Particulars: HEK293-NOX4, Amplex Red H2O2 fluorescence, 45 min; higher = more signal, called active from +8 up or from −8 down.
NADPH oxidase 4 (Homo sapiens), sequence (Q9NPH5 whole entry, looked up): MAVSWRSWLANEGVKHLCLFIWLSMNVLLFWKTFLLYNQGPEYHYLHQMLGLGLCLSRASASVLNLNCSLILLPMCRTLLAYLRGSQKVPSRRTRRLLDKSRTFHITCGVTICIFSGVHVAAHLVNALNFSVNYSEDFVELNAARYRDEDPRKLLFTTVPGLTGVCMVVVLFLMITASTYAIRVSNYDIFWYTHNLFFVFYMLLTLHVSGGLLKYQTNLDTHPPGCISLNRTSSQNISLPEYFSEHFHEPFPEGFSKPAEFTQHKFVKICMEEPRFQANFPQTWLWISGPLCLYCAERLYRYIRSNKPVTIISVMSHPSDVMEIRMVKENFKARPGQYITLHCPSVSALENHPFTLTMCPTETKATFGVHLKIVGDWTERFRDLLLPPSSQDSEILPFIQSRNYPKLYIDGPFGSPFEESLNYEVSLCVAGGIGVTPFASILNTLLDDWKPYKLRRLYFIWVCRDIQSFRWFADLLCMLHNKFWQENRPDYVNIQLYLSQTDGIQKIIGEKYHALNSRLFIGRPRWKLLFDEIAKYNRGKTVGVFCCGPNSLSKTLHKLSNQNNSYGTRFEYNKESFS
Experiment [20] addresses NADPH oxidase 5 (Homo sapiens) (UniProt Q96PH1). The experiment in a line: compounds shifting NOX5 Amplex Red fluorescence – cell-based, HEK293-NOX5, NOX inhibitor project, primary screen (AID 1161). Particulars: HEK293-NOX5, ionomycin, 45 min, higher = more signal.

Active and inactive are the calls of the source. Unless noted, how the calls were made is not given here.

Streptavidin (Streptomyces avidinii), sequence (P22629 whole entry, looked up): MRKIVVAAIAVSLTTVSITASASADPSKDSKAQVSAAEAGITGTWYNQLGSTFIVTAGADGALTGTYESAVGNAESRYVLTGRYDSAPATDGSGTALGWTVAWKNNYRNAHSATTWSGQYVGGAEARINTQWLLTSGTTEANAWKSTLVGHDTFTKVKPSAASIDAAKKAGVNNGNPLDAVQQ
NADPH oxidase 2 (Homo sapiens), sequence (P04839 whole entry, looked up): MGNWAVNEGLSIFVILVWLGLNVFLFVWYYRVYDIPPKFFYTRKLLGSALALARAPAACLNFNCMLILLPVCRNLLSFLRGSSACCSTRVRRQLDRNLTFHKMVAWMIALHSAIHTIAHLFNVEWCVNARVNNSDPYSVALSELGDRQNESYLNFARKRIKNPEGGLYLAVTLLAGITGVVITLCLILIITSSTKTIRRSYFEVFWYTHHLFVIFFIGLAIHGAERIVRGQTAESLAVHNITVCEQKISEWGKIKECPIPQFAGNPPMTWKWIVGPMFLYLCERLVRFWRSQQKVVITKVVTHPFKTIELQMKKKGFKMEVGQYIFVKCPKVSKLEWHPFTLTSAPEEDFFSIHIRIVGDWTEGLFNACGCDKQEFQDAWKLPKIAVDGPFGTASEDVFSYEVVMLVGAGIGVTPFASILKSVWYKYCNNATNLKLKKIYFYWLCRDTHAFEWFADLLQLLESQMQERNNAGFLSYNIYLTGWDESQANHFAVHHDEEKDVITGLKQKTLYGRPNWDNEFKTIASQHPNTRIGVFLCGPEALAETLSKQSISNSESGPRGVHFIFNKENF
NADPH oxidase 5 (Homo sapiens), sequence (Q96PH1 whole entry, looked up): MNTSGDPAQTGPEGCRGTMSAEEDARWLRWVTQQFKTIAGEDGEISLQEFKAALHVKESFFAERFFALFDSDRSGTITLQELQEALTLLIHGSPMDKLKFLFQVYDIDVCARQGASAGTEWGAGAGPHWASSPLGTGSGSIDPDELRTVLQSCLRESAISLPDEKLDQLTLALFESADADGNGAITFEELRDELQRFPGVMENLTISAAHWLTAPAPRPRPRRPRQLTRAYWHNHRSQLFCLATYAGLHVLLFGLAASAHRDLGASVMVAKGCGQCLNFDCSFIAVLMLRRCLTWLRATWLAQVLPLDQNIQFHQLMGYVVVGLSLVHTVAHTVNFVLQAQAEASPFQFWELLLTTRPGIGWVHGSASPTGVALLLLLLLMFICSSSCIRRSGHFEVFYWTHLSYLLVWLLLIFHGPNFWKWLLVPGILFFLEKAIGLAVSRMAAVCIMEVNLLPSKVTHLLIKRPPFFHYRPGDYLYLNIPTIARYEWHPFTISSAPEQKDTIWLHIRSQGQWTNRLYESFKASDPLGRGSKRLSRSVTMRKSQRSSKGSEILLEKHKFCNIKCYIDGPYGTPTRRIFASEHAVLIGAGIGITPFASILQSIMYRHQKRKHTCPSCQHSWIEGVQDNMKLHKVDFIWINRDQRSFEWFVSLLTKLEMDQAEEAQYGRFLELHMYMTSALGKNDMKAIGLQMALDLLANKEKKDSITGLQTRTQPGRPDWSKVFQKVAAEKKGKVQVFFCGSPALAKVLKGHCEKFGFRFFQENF

Consider `[N-]=[N+]=NCc1ccccc1C[C@@]1(C(N)=O)N=C(c2ccc(OCCCO)cc2)O[C@@H]1c1ccccc1N=[N+]=[N-]`, for which the composite z-score in experiment [1] is 0.336; in experiment [6] it was 1.31; in experiment [7] it was -0.145; in [8], 0.369; in [9], 0.409; in [10], -0.455. In experiment [12], the composite z-score is 0.045. For the same molecule, the z-score is -3.18 (inactive) in experiment [2]; 1.33 (inactive) in [3]; 1.01 (inactive) in experiment [4]; -0.626 (inactive) in experiment [5]; -1.04 (inactive) in [11]; 32.4 (active) in experiment [13]. The z-score in experiment [14] is 31.4 (active); in experiment [15], 1.81 (inactive); in experiment [16], 2.31 (inactive); in experiment [17], -0.441; in [18], 0.0502 (inactive); in [19] it was -0.393 (inactive). Moreover, in experiment [20], the z-score was -1.89.
`C=C[C@H](C)[C@@H](OC(=O)Nc1ccc(SC)cc1)c1ccc(OCCO)cc1`: the composite z-score in experiment [1] was 0.179; in experiment [6], -0.363; in [7] it was 0.36; in experiment [8], -0.0803; in [9] it was 0.278; in [10] it was 1.98. In [12], this molecule came in with a composite z-score of 0.459. In addition, the z-score was -2.91 (inactive) in experiment [2]; -0.567 (inactive) in [3]; 6.08 (inactive) in experiment [4]; -0.24 (inactive) in experiment [5]; -2.61 (inactive) in [11]; 28.3 (active) in [13]. Moreover, the z-score is 20.6 (active) in [14]; 3.01 (inactive) in [15]; 2.27 (inactive) in [16]; -0.336 in [17]; -1.31 (inactive) in experiment [18]; -1.23 (inactive) in experiment [19]. Also, in experiment [20], the z-score came to 0.0398.
With `CCCCCCCCCCC(O)C1C=CC2C(=O)N(C)C(=O)C2N1Nc1ccccc1` (stereo not given), the composite z-score in experiment [1] is -0.56; in [6], -0.925; in experiment [7] it was -0.474; in [8] it was -0.0378; in experiment [9], 0.213; in experiment [10] it was -1.5. Besides, the composite z-score in [12] is -0.206. Also, the z-score in experiment [2] is -0.776 (inactive); in experiment [3], 0.178 (inactive); in experiment [4] it was 0.819 (inactive); in experiment [5], 0.848 (inactive); in experiment [11] it was -2.27 (inactive); in experiment [13], 8.71 (active). The z-score was 3.03 (inactive) in [14]; 0.156 (inactive) in [15]; 2.84 (inactive) in experiment [16]; -1.28 in experiment [17]; -0.433 (inactive) in experiment [18]; -4.22 (inactive) in [19]. Also, in experiment [20], the z-score was -1.7.
For `COCCOC(=O)N1C(=O)[C@@]2(c3cc(C#CCNC(N)=O)ccc31)[C@H](C(N)=O)[C@H]1C(=O)O[C@H](c3ccccc3)[C@H](c3ccccc3)N1[C@@H]2c1ccc(O)cc1`, the composite z-score in experiment [1] is 0.159; in [6] it was -0.0811; in [7] it was 0.296; in [8], 0.572; in [9] it was -0.0113; in experiment [10] it was 0.0133. In addition, in experiment [12], the composite z-score worked out at 0.316. The z-score in [2] is 0.29 (inactive); in experiment [3], -0.204 (inactive); in experiment [4], 0.619 (inactive); in experiment [5] it was -0.713 (inactive); in experiment [11], 0.989 (inactive); in experiment [13], 1.65 (inactive). For the same molecule, the z-score is -0.132 (inactive) in experiment [14]; -1.12 (inactive) in experiment [15]; 0.141 (inactive) in [16]; 0.189 in [17]; 0.161 (inactive) in experiment [18]; -0.181 (inactive) in experiment [19]. For the same molecule, the z-score in [20] was found to be 0.00933.
Regarding `CC(C)c1ccc(NN2C(C(O)C3CCCCC3)C=CC3C(=O)N(c4ccccc4)C(=O)C32)cc1` (stereo not given), the composite z-score in [1] is 0.283; in experiment [6], 1.88; in experiment [7], 0.0968; in [8], -0.147; in experiment [9], 0.316; in [10], 0.771. The same molecule returned a composite z-score in [12] of 0.368. Also, the z-score in experiment [2] was -0.575 (inactive); in [3], -1.15 (inactive); in [4], 0.0467 (inactive); in [5], 0.337 (inactive); in experiment [11] it was -0.78 (inactive); in experiment [13], 3.29 (inactive). Further, the z-score in experiment [14] was 1.71 (inactive); in experiment [15], 0.215 (inactive); in [16] it was 1.37 (inactive); in experiment [17], -0.996; in experiment [18], -1.69 (inactive); in experiment [19], -2.75 (inactive). The z-score in [20] is -2.44.

The values are drawn from PubChem BioAssay.
